Test results as given in PubChem BioAssay (NCI).
The panel holds about 83,000 compounds, 20% with a hit somewhere; the sample as a whole holds those more often.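 Activity criterion: percent growth below 10, measured after cells in 96-well plates were exposed to a single compound concentration for 48 hours.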 Unmarked numbers belong to inactive results. The source made the active and inactive calls.

Assays:
Assay in all cases: NCI-60 one-dose screen, 48 h (100 = growth as untreated, 0 = no growth, -100 = all killed)
Settings in all cases: 10 µM unless noted
[1] = system: SR leukemia
[2] = system: RPMI-8226 leukemia
[3] = system: OVCAR-8 ovarian
[4] = system: OVCAR-5 ovarian
[5] = system: OVCAR-4 ovarian
[6] = system: SK-OV-3 ovarian
[7] = system: IGROV1 ovarian
[8] = system: OVCAR-3 ovarian
[9] = system: NCI/ADR-RES ovarian
[10] = system: HS 578T breast

| SMILES | growth [1] | growth [2] | growth [3] | growth [4] | growth [5] | growth [6] | growth [7] | growth [8] | growth [9] | growth [10] |
| --- | --- | --- | --- | --- | --- | --- | --- | --- | --- | --- |
| Cc1ccc(NC(=O)c2sc3nc(C)c(C(O)c4ccccc4)cc3c2N)cc1 (stereo not given) | 1.92% (active) | 5.22% (active) | 18.6% | 34.6% | 46.1% | 14.7% | 28.4% | 5.7% (active) | 7.94% (active) | – |
| COc1ccc(C2C3=C(COC3=O)N(CCO)c3cc4c(cc32)OCO4)cc1OC (stereo not given) | 24.3% | 88.8% | 102% | 94.7% | 88.1% | – | 60.9% | 43% | 94.7% | 92.4% |
| C#Cc1cccc(NC(=O)C2CCCCN2C(=O)CCl)c1 (stereo not given) | 2.64% [8.25 µM] (active) | -38.4% [8.25 µM] (active) | 2.11% [8.25 µM] (active) | -95% [8.25 µM] (active) | -66.9% [8.25 µM] (active) | – | -69.9% [8.25 µM] (active) | -66.3% [8.25 µM] (active) | -5.37% [8.25 µM] (active) | -22.1% [8.25 µM] (active) |
| COC12C=C/C(=C(/C(=O)OCc3csc(SC)n3)C(=O)CCCCCCCCC3(OC)C=C/C(=C(/C(=O)OCc4cnc(SC)s4)C(=O)CCCCCCCC1)O3)O2 (stereo not given) | 1.64% (active) | 1.53% (active) | 27% | 60% | 38.8% | 87.8% | 21% | 21.5% | 81.3% | – |
| CCOC(=O)C#Cc1c(C(=O)OCC)nnn1[C@@H]1O[C@H](COC)[C@@H](OC)[C@H]1OC | 8.26% (active) | 62.5% | 104% | 90.1% | 73.5% | – | 95.1% | 15.5% | 109% | 97% |
| O=C(c1cccc(N2CCOCC2)n1)c1c[nH]c2ccccc12 | 95.7% | 96.6% | 89.9% | 105% | 82.3% | 164% | 70% | 91% | 97.2% | – |
| CC(=O)Nc1sc2c(c1-c1nc3ccccc3s1)CNC2 | 6% (active) | 19.1% | 23.4% | 41.8% | 33.4% | 15.9% | 13.5% | 36.3% | 23.2% | – |
| Brc1ccc(Nc2nc(Nc3cnc4ccccc4c3)c3[nH]cnc3n2)cc1 | 63.9% | 64.2% | 83.9% | 101% | 73.7% | – | 74.7% | 60.2% | – | 60.9% |
| Cc1cccc(N2C(=O)/C(=C/C(Cl)=C/c3ccc([N+](=O)[O-])cc3)SC2=S)c1C | 2.55% (active) | -13.1% (active) | 9.93% (active) | 22.8% | 19.8% | 72.7% | -40.5% (active) | -21.4% (active) | 7.84% (active) | – |
| CS(=O)(=O)Nc1cc(-c2ccc3ncnc(Nc4ccc5c(cnn5Cc5ccccc5F)c4)c3c2)cnc1Cl | 35.4% | 5.17% (active) | 69.7% | 37.9% | 63.4% | – | -15.8% (active) | 13.1% | 92.2% | 7.95% (active) |
| O=C(Nc1nc(Cl)nc(Nc2ccc(N3CCOCC3=O)cc2)n1)c1ccc(Cl)s1 | 7.06% (active) | 90.3% | 87.6% | 99% | 102% | – | 72.6% | 102% | 99% | 89.8% |
| O=c1oc2c(cnc3ccccc32)cc1-c1cccc(Cl)c1 | 93% | 101% | 109% | 94% | 102% | – | 106% | 112% | 103% | 105% |
| CCOc1ccc(NC(=O)Nc2ccc(OCC)cc2)cc1 | 99.4% | 109% | 103% | 111% | 112% | 103% | 110% | 105% | 106% | – |
| COc1cc2c(c(OC)c1OC)CCC(c1cccc(C(=O)Nc3ccc(Br)cc3)c1)O2 (stereo not given) | 27.7% | 40.5% | 71.8% | 68.4% | 63.8% | 72.7% | 61.2% | 78.8% | 63.9% | – |
| CC1=C(Cl)C(=O)c2cc(C)ccc2C1=O | 89.3% | 99.6% | 92.4% | 107% | 103% | 105% | 103% | 105% | 105% | – |
| Cc1ccc(C)c2c1sc1nc(N3CCOCC3)c(C#N)c(=O)n12 | 63.5% | 76.5% | 110% | 95.8% | 76.8% | – | 55.9% | 89.9% | 92.2% | 76.4% |
| Cc1cc(O)cc(-c2nn(C)cc2-c2cc(N3CCOCC3)nc(-c3cccnc3)n2)c1 | 15% | 38.2% | 47.1% | 84.6% | 73.1% | – | 45% | 8.62% (active) | 45.9% | 20.5% |
| COc1cc(C=Nc2oc(-c3ccccc3)c(-c3ccccc3)c2C#N)cc(CN2CCCC2)c1O | 80.9% | 100% | 107% | 102% | 95.5% | – | 92% | 105% | 104% | 90.2% |
| Cc1cccc(NC(=O)N/C(N)=N/c2nc3ccccc3s2)c1 | 27.1% | 26.4% | 35.5% | 56.4% | 56.9% | – | 36.9% | 8.85% (active) | 15% | 23.8% |
| O=c1cc(C(F)(F)F)c2cc(-c3cc4ccccc4c(=O)o3)c(O)cc2o1 | 85.5% | 17.7% | 87% | 103% | 64% | 73.3% | 92.6% | 56.9% | 78.9% | – |
| COc1cc2c(c(OC)c1OC)C(=O)CC(c1cccc(C(=O)Nc3ccc(C#N)cc3)c1)O2 (stereo not given) | 41.2% | 29.7% | 42.9% | 102% | 55.2% | – | 88.5% | 74.5% | 52.4% | 92.4% |
| CC1(C)CC[C@]23CC[C@]4(C)[C@H](CC[C@@H]5[C@@]6(C)CCNCC(C)(C)[C@@H]6CC[C@]54C)[C@H]2[C@H]1OC3 | 4.33% (active) | 29.7% | 97.4% | 106% | 99.8% | – | 107% | 98.5% | 104% | 104% |
| COc1ccc(NC(=O)c2ccc(Nc3ncnc4c3cnn4-c3cccc(F)c3)cc2)cc1 | 95.2% | 96.6% | 99.2% | 100% | 103% | – | 109% | 110% | 103% | 97.4% |
| CN(C)CCn1c(=O)c2ccccc2n2nc3ccccc3c12 | 46.8% | 101% | 79.2% | 105% | 83.9% | – | 74.9% | 99.2% | 76.7% | 97.8% |
| O=C(Oc1ccc2c(c1)sc1nc(-c3ccccc3)[nH]c(=O)c12)C(F)(F)F | 18.9% | 24.1% | 40.8% | 73.4% | 51.4% | – | 32.9% | 9.6% (active) | 7.5% (active) | 18.8% |
| COc1cc(/C=C/C(=O)c2cccc(-n3cc(-c4ccc(Cl)cc4)[nH]c3=O)c2)ccc1O | 33% | 5.06% (active) | 46.5% | 91.4% | 57% | – | -10.6% (active) | 3.36% (active) | 35.4% | 76.5% |
| CN1c2ccccc2S(=O)(=O)n2c(SCC(=O)Nc3nc4ccc(F)cc4s3)nnc21 | 59.8% | 70.1% | 97.4% | 113% | 112% | – | -22.6% (active) | 124% | 89.7% | 80.4% |
| O=C1/C(=C/c2cccc(Br)c2)COc2ccc(O)cc21 | 4.39% (active) | -27.3% (active) | 54.1% | 89.8% | 83.4% | 115% | 78% | 49.1% | 47.6% | – |
| Cc1[nH]c(C(=O)Nc2ccccc2OC2CCN(CCN3CCOCC3)CC2)c(Cl)c1Cl | 10.3% | 67.4% | 101% | 96.4% | 97.7% | 111% | 101% | 109% | 97.6% | – |
